Measured values published in article PMC5540273 (PLoS ONE, 2017).

What was measured:
Conditions in all cases: concentration: 1 μM, replicates: in singlicate; n = 1
[1] = tested on: CSK
[2] = tested on: CSNK1A1L
[3] = tested on: CSNK1A1
[4] = tested on: CSNK1D
[5] = tested on: CSNK1E
[6] = tested on: CSNK1G1
[7] = tested on: CSNK1G2
[8] = tested on: CSNK1G3
[9] = tested on: CSNK2A1
[10] = tested on: CSNK2A2
[11] = tested on: T1, CTK
T1 construct: gene MATK

[12] = tested on: DAPK1
[13] = tested on: DAPK2
[14] = tested on: DAPK3
[15] = tested on: T2, DCAMKL1
T2 construct: gene DCLK1

[16] = tested on: T3, DCAMKL2
T3 construct: gene DCLK2

[17] = tested on: T4, DCAMKL3
T4 construct: gene DCLK3

[18] = tested on: DDR1
[19] = tested on: DDR2
[20] = tested on: T5, DLK
T5 construct: gene MAP3K12
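Also: KINOMEscan kinase panel screen.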

Row | SMILES | %Inh [1] [%] | %Inh [2] [%] | %Inh [3] [%] | %Inh [4] [%] | %Inh [5] [%] | %Inh [6] [%] | %Inh [7] [%] | %Inh [8] [%] | %Inh [9] [%] | %Inh [10] [%] | %Inh [11] [%] | %Inh [12] [%] | %Inh [13] [%] | %Inh [14] [%] | %Inh [15] [%] | %Inh [16] [%] | %Inh [17] [%] | %Inh [18] [%] | %Inh [19] [%] | %Inh [20] [%]
1 | Cc1ccc(NC(=O)Nc2ccccc2)cc1-c1ccc(C(=O)Nc2ccncc2)cc1 [GSK1398471] | 2 | 0 | 0 | 13 | 24 | 11 | 13 | 29 | 6 | 7 | 0 | 3 | 3 | 9 | 10 | 0 | 24 | 95 | 38 | 9
2 | COC(=O)c1cccc(NC(=O)NC2CCN(c3ccnc(Nc4ccc(OC)cc4)n3)C2)c1 (centres unmarked) [GSK1379746] | 0 | 0 | 0 | 21 | 35 | 0 | 0 | 26 | 0 | 0 | 0 | 0 | 0 | 0 | 8 | 0 | 0 | 11 | 46 | 35
3 | CCn1c(-c2ccccc2)nc2cnccc21 [SB-733416] | 0 | 11 | 0 | 2 | 24 | 0 | 0 | 11 | 0 | 1 | 6 | 0 | 0 | 18 | 15 | 1 | 33 | 16 | 13 | 16
4 | Cc1c(Cn2c3ccccc3n3c(=O)cc(N4CCOCC4)nc23)cccc1C(F)(F)F [GSK2306394] | 0 | 0 | 19 | 10 | 12 | 9 | 43 | 17 | 6 | 14 | 10 | 12 | 4 | 0 | 0 | 0 | 0 | 19 | 0 | 0
5 | CC(=O)c1c(C)c2cnc(Nc3ccn(C)n3)nc2n(C2CCCC2)c1=O | 1 | 0 | 3 | 0 | 0 | 0 | 0 | 16 | 56 | 50 | 0 | 0 | 0 | 3 | 0 | 100 | 0 | 0 | 0 | 64
6 | CCCCc1nn2ncccc2c1-c1ccnc(NC2CC2)n1 [GW684374] | 2 | 0 | 18 | 90.1 | 92.4 | 0 | 0 | 25 | 0 | 5 | 0 | 20 | 0 | 12 | 0 | 0 | 0 | 67 | 23 | 35
7 | FC(F)(F)c1ccccc1-c1cc(-c2c[nH]nc2-c2ccccn2)ccn1 [GW679396] | 0 | 3 | 0 | 36 | 23 | 16 | 0 | 24 | 7 | 17 | 0 | 0 | 9 | 23 | 6 | 0 | 2 | 68 | 2 | 32
8 | Cc1c(Cn2c(C)c(C)n3c(=O)cc(N4CCOCC4)nc23)cccc1C(F)(F)F [GSK2328680] | 0 | 10 | 0 | 24 | 20 | 0 | 0 | 21 | 2 | 5 | 0 | 0 | 0 | 3 | 0 | 21 | 5 | 0 | 11 | 14
9 | COc1ccc(-c2coc3ccc(-c4nnc(C)o4)cc23)cc1 | 0 | 0 | 0 | 0 | 0 | 4 | 1 | 0 | 0 | 15 | 0 | 0 | 1 | 0 | 15 | 0 | 13 | 0 | 0 | 0
10 | Cc1ccc(-c2nc(Nc3ccncc3)c3ccccc3n2)s1 [GSK189015] | 0 | 13 | 24 | 33 | 22 | 14 | 12 | 35 | 27 | 30 | 8 | 11 | 0 | 10 | 17 | 30 | 15 | 61 | 2 | 0
